# Experimental data reported in PubChem BioAssay AID1347413 (National Center for Advancing Translational Sciences (NCATS), 2020).
# Calls of active or inactive are those of the source. Calls come from the whole dose curve; as a rule, active = well fitted curve in the direction sought with a large enough effect; inactive = no such curve, though single readings can be large or run the other way.
# Experiment: qHTS to identify inhibitors of the type 1 interferon - major histocompatibility complex class I in skeletal muscle: tertiary screen by RT-qPCR, retest select compounds
# Settings: C25cl48 myoblasts, IFN-beta, HLA-B RT-qPCR, 24 h
# Source text: Assay Submitter (PI): Travis B. Kinder Ph.D. & James Inglese Ph.D. Assay Development and Screening Technology Laboratory (ADST) National Center for Advancing Translational Sciences (NCATS), Rockville, MD National Institute of Health (NIH), Bethesda, Maryland Idiopathic inflammatory myopathies, collectively referred to as myositis, are a group of rare autoimmune diseases characterized by skeletal muscle inflammation, weakness, and usually accompanied by systemic pathologies of the skin, lungs, or vasculature. Current immunosuppressive therapies and glucocorticoids are often not curative and are accompanied by harsh side effects, especially in children with juvenile myositis. We initiated a drug repurposing and development program to identify more targeted, less toxic therapeutics to treat myositis. Although its cause is not known, muscle from a subset of patients have an abundance of the inflammatory type 1 interferon (IFN) and a down-stream product major histocompatibility complex class I (MHC class I), which are both thought to contribute to damage and weakness. We conducted quantitative high throughput screening (qHTS) on 6,576 compounds (4,679 unique) through a series of cell-based assays to identify those that inhibit the IFN-stimulated expression of MHC class I in muscle precursor cells (myoblasts). […]
compound,measurement,value
CC(C)[C@]12O[C@H]1[C@@H]1O[C@@]13[C@@]1(C)CCC4=C(COC4=O)[C@@H]1C[C@@H]1O[C@@]13C2=O,Potency,0.654 µM (active)
